The list is not random: actives were taken first. Their share in the collection is about 10%.
JMJD2A Tudor – qHTS Assay for Inhibitors of JMJD2A-Tudor Domain; AlphaScreen JMJD2A-Tudor / H3K4me3 peptide binding; 4.4% of 390,000 active; Potency, µM (doses to about 114 µM), inactives show at the top dose activity change, negative = inhibition, usual class: inhibitors; Lysine-specific demethylase 4A (Homo sapiens), O75164; AID 504339, 2011; further: potency means the concentration at half of the fitted maximal effect; on the % scale 0 is the no-effect control and ±100 the full control effect; nearly all actives have a fitted effect of over 50% in size
BAZ2B block – qHTS Assay for Inhibitors of BAZ2B; Bromodomain adjacent to zinc finger domain protein 2B (Homo sapiens), Q9UIF8; AlphaScreen BAZ2B-H3K14Ac peptide displacement; Potency, µM (highest dose often 114 µM), inactives show at the highest dose activity change, negative = inhibition, usual class: inhibitors; 4.4% of 360,000 active; AID 504333, 2011; further: potency means the concentration at half of the fitted maximal effect; on the % scale 0 is the no-effect control and ±100 the full control effect; nearly all actives have a fitted effect of over 60% in size
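Inhibition is scored as reduced AlphaScreen emission. The BAZ2B/b-H3(5-23)K14Ac complex (50 nM each) in PBS pH 7.4, 0.01% Tween-20 meets compound (up to 110 uM) for 30 min at RT before bead addition.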
HP1b chromo inh – HTS for Inhibitors of HP1-beta Chromodomain Interactions with Methylated Histone Tails; Chromobox protein homolog 1 (Homo sapiens), P83916; AlphaScreen HP1-beta / biotin-H3K9me3 peptide binding; Potency, µM (doses to about 114 µM), inactives show at the highest dose activity change, negative = inhibition, actives largely listed as inhibitors; 0.56% of 390,000 active; AID 540317, 2011; further: potency means the concentration at half of the fitted maximal effect; nearly all actives have a fitted effect of over 70% in size
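AlphaScreen: HP1-beta (50 nM) preformed 30 min with biotin-H3(1-18)K9me3 peptide (50 nM) in PBS pH 7.4, 0.01% Tween-20. Compound added for 30 min at RT, then streptavidin donor/nickel chelate acceptor beads (10 ug/mL) for 30 min.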
CtBP-E1A blk – qHTS Assay for Inhibitors of the CtBP/E1A Interaction | AlphaScreen GST-E1A/His-CtBP binding, 1536-well; active compounds read low | AID 651724, 2012 | activity change, % (no concentration beside the values) | 0.49% of 340,000 active; in the data active means activity change below about -65%; inconclusive means mostly about -30% to -63%; further: on the % scale 0 is the no-effect control and ±100 the full control effect
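Steps: dispense buffer (Tris pH 8.0, NaCl 300 mM, TCEP 1 mM, BSA, Tween 20); add 5X protein mix (GST-E1A, His-CtBP, 125 nM each); pin 23 nL compound; 2 h at 37 °C, dark; add 5X beads (50 ug/mL); 1 h; read.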
Six1-Eya2 inh – qHTS Assay for Inhibitors of the Six1/Eya2 Interaction; Homeobox protein SIX1 (Homo sapiens) + Protein phosphatase EYA2 (Homo sapiens), …; AlphaScreen GST-Six1/His-Eya2 binding, biochemical; active compounds read low; activity change, % (test concentration not listed); 0.56% of 360,000 active; AID 651725, 2012; in the data active means activity change below about -65%; inconclusive means mostly about -30% to -63%; further: on the % scale 0 is the no-effect control and ±100 the full control effect
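AlphaScreen luminescence read after one hour at 37 °C in darkness. Pin-transferred compounds met GST-Six1 and His-Eya2 protein (5X stock 250 nM/500 nM) plus glutathione donor and Ni-chelate acceptor beads (5X, 50 ug/mL).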
G9a block – qHTS Assay for Inhibitors of Histone Lysine Methyltransferase G9a; Histone-lysine N-methyltransferase EHMT2 (Homo sapiens), Q96KQ7; G9a H3K9 monomethylation, AlphaScreen, 2 h; Potency, µM (series often up to 102 µM), for inactives: top-dose activity, negative = inhibition, most hits filed as inhibitors; 8.8% of 350,000 active; further: potency means the concentration at half of the fitted maximal effect; on the % scale 0 is the no-effect control and ±100 the full control effect; nearly all actives have a fitted effect of over 75% in size
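Signal arises when biotinylated H3K9 peptide, once monomethylated, bridges streptavidin donor and antibody-captured acceptor beads. Enzyme at 20 nM was preincubated 15 min with test compounds; peptide 500 nM and SAM 20 uM then reacted for 2 h.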
An asterisk follows results filed as active; ? = inconclusive; nt = no result shown; [ ] = dose if it differs, or a comment. Unless noted, the call rests on the fitted dose curve; in most records, active means well fitted inhibition curve with a large enough effect; inconclusive means small, poorly fitted or top-dose-only effect; inactive means no such curve, though single readings can be large or run the other way.

SMILES	JMJD2A Tudor	BAZ2B block	HP1b chromo inh	CtBP-E1A blk	Six1-Eya2 inh	G9a block
O=C(NCc1cc(Br)cc(Br)c1OC(=O)c1ccccc1[N+](=O)[O-])c1ccccc1	-31%	-24%	-3%	?	-72*	40µM*
O=C(NCCCO)c1cc2c(cn1)[nH]c1ccccc12	-20%	?	35%	1	-14	9%
Cc1cnn(CCC(=O)NNC(=S)Nc2cccc(Cl)c2)c1	-20%	8%	42%	8	3	50µM*
CC(C)CC(=O)Nc1nc2nc(-c3ccccc3)cc(=O)n2[nH]1	?	50µM*	26%	nt	nt	?
CCc1ccc(S(=O)(=O)c2c(C(=O)c3ccccc3)cnc3ccc(CC)cc23)cc1	-31%	?	10%	nt	nt	-38%[59 µM]
O=C(Nc1ccccc1Br)C1CC(=O)N(c2ccc3c(c2)OCCO3)C1 (stereo not given)	-16%	6%	10%	-5	7	79µM*
O=c1[nH]c2ccccc2n1Cc1ccccc1	1%	-6%	43%	1	-8	-14%[59 µM]
O=C1CC(N2CCN(Cc3ccccc3)CC2)C(=O)N1c1ccccc1 (stereo not given)	-14%	0%	22%	2	0	1%[2.33 µM]
COc1ccc(C(C)(O)c2nc(-c3cccc(O)c3)cs2)cc1 (stereo not given)	nt	nt	nt	-3	-3	nt
COc1ccccc1CNc1nc(-c2ccco2)nn1S(C)(=O)=O	-1%	-19%	28%	nt	nt	-10%[59 µM]
CCN(c1ccccc1)S(=O)(=O)c1ccc(Cl)c(NC(=O)COC(=O)c2ccc(O)cc2)c1	-13%	7%	?	3	2	-13%
N#CC1=C(N)Oc2nc(-c3ccccc3)[nH]c2C1c1cccnc1 (stereo not given)	-11%	-3%	30%	-1	2	?
Cc1ccc(OCCCCn2c(CCNC(=O)C3CCCCC3)nc3ccccc32)cc1	1%[57.1 µM]	nt	12%[57 µM]	nt	nt	nt
CCOc1ccc2nc(NC(=S)NCc3ccccc3)sc2c1	-15%	0%	?	-9	-5	7.1µM*
COc1ccc(CNC(=O)CC(C)n2nc(C)cc2C)cc1 (stereo not given)	-14%	-18%	49%	nt	nt	3%[59 µM]
CCOC(=O)C1=C(C)OC(N)=C(C#N)C1c1cc2cc(C)ccc2nc1N1CCCCC1 (stereo not given)	-3%	-12%	53%	-6	-1	10µM*
O=C(N/N=C/C=C\c1ccccc1[N+](=O)[O-])c1ccncc1	-9%	18%	16%	12	-6	-35%
COCCN(C(=O)CSc1nnc(-c2ccc(Cl)cc2)o1)c1c(N)n(CC(C)C)c(=O)[nH]c1=O	2%	8%	33%	5	5	132%
COc1ccc(N2CCN(C(=O)c3ccc4c(c3)NC(=O)C(CSCc3cccc(F)c3)N4)CC2)cc1 (stereo not given)	nt	-37%	nt	nt	nt	20µM*
CC1(C)C2CCC(C2)C1(C)NC(=O)CNCC1CCCCC1 (stereo not given)	?	nt	?	2	5	5.6µM*
O=C(NCc1ccco1)c1csc(Nc2ccccc2Cl)n1	-35%	?	1%	?	-23	32µM*
Cc1ccc(N2CCN(C(=S)c3ccc(-c4ccccc4[N+](=O)[O-])o3)CC2)cc1	32µM*	10µM*	14µM*	?	?	7.1µM*
COc1ccc(Nc2nc(-c3sc(N)nc3C)cs2)cc1	50µM*	14µM*	?	-30	-27	?
Cc1ccc(Nc2nc(-c3sc(N)nc3C)cs2)cc1	50µM*	40µM*	?	nt	-2	nt

High-throughput results as filed in PubChem BioAssay.
